Measurements reported in PubChem BioAssay AID1159580 (chemical genetic matrix, 2015).
Several values for one entry are separate records, joined by “and”; a condition that tells them apart may be missing. Equal values may be shown once. In all, about 5,500 compounds went through this assay and about 2,000 (36%) were called active. Not shown: some 18% with an inconclusive outcome. Cut-off read from the data, not from the text of the source: active = normalized growth mostly below about 0.91 (no sharp cut-off); inconclusive = no clear call, values can overlap the other calls; inactive = mostly above about 0.92. The list shows a part of the results.

Assay: chemical genetic growth profiling, strain panel (AID 1159580);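 note: tested at 20 µM; growth read once vehicle control cultures reached saturation at 30 °C; 1 = growth at the plate median or of vehicle wells; lower values mean less growth of the strain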
Conditions: S. cerevisiae deletion strains, growth OD

Measured: normalized growth

COc1cc2c3cc1Oc1cc(ccc1O)C[C@@H]1c4c(cc(OC)c(O)c4Oc4ccc(cc4)C[C@@H]3N(C)CC2)CC[N+]1(C)C
inactive: locus YAL021C, strain ccr4, stronger effect = lower value 1 | locus YAL026C, strain drs2, stronger effect = lower value 0.976 | locus YAL030W, strain snc1, stronger effect = lower value 1.01 | locus YBL061C, strain skt5, stronger effect = lower value 1 | locus YBR009C, strain hhf1, stronger effect = lower value 0.943 | locus YBR021W, strain FUR4, stronger effect = lower value 0.998 | locus YBR023C, strain chs3, stronger effect = lower value 0.997 | locus YBR171W, strain sec66, stronger effect = lower value 1.01 | locus YBR229C, strain ROT2, stronger effect = lower value 1 | locus YBR231C, strain swc5, stronger effect = lower value 1.02 | locus YBR279W, strain paf1, stronger effect = lower value 0.991 | locus YCL011C, strain gbp2, stronger effect = lower value 0.954 | locus YCL016C, strain dcc1, stronger effect = lower value 0.939 | locus YCL029C, strain bik1, stronger effect = lower value 0.999 | locus YCL069W, strain vba3, stronger effect = lower value 0.998 | locus YCR088W, strain abp1, stronger effect = lower value 0.997 | locus YDL005C, strain med2, stronger effect = lower value 1 | locus YDL035C, strain GPR1, stronger effect = lower value 1 | locus YDL040C, strain nat1, stronger effect = lower value 1.01 | locus YDL074C, strain BRE1, stronger effect = lower value 1.02 | locus YDL101C, strain DUN1, stronger effect = lower value 1.02 | locus YDL185W, strain tfp1, stronger effect = lower value 1.01 | locus YDL192W, strain arf1, stronger effect = lower value 0.998 | locus YDR001C, strain nth1, stronger effect = lower value 0.972 | locus YDR069C, strain doa4, stronger effect = lower value 1.02 | locus YDR101C, strain arx1, stronger effect = lower value 1 | locus YDR137W, strain rgp1, stronger effect = lower value 1 | locus YDR159W, strain sac3, stronger effect = lower value 0.927 | locus YDR162C, strain NBP2, stronger effect = lower value 1.03 | locus YDR195W, strain ref2 1.01 | locus YDR297W, strain sur2, stronger effect = lower value 1 | locus YDR318W, strain mcm21, stronger effect = lower value 0.994 | locus YDR334W, strain swr1, stronger effect = lower value 0.979 | locus YDR335W, strain msn5, stronger effect = lower value 0.995 | locus YDR388W, stronger effect = lower value 1 | locus YDR392W, strain spt3, stronger effect = lower value 0.769 | locus YDR502C, strain sam2, stronger effect = lower value 1 | locus YEL003W, strain gim4, stronger effect = lower value 1 | locus YEL037C, strain rad23, stronger effect = lower value 0.999 | locus YEL061C, strain CIN8 (second series), stronger effect = lower value 0.967 | locus YEL061C, strain CIN8, stronger effect = lower value 1.01 | locus YER015W, strain faa2, stronger effect = lower value 0.996 | locus YER016W, strain bim1, stronger effect = lower value 0.988 | locus YER110C, stronger effect = lower value 1.01 | locus YER111C, strain swi4, stronger effect = lower value 0.994 | locus YER155C, strain BEM2 (second series), stronger effect = lower value 1.05 | locus YER155C, strain BEM2, stronger effect = lower value 1.02 | locus YER167W, strain BCK2, stronger effect = lower value 1.01 | locus YFR010W, strain ubp6, stronger effect = lower value 0.989 | locus YGL078C, strain dbp3, stronger effect = lower value 0.993 | locus YGL086W, strain mad1, stronger effect = lower value 1.03 | locus YGL167C, strain pmr1, stronger effect = lower value 1 | locus YGL173C, strain kem1, stronger effect = lower value 1 | locus YGL227W, strain vid30, stronger effect = lower value 0.981 | locus YGL240W, strain doc1, stronger effect = lower value 1.02 | locus YGL248W, strain PDE1, stronger effect = lower value 1.02 | locus YGL253W, strain hxk2, stronger effect = lower value 0.978 | locus YGR135W, strain pre9, stronger effect = lower value 0.989 | locus YGR252W, strain gcn5, stronger effect = lower value 0.947 | locus YHR013C, strain ard1, stronger effect = lower value 0.943 | locus YHR027C, strain rpn1, stronger effect = lower value 0.988 | locus YHR030C, strain SLT2, stronger effect = lower value 1 and 0.98 | locus YHR079C, strain IRE1 (second series), stronger effect = lower value 1.01 | locus YHR079C, strain IRE1, stronger effect = lower value 0.981 | locus YHR094C, strain hxt1, stronger effect = lower value 0.996 | locus YHR129C, strain ARP1, stronger effect = lower value 1.02 | locus YHR142W, strain chs7, stronger effect = lower value 1 | locus YHR200W, strain rpn10, stronger effect = lower value 0.993 | locus YIL066C, strain RNR3, stronger effect = lower value 1.01 | locus YIL073C, strain SPO22, stronger effect = lower value 1.07 | locus YIL125W, strain kgd1, stronger effect = lower value 1.01 | locus YIR030C, strain dcg1, stronger effect = lower value 0.997 | locus YJL092W, strain hpr5, stronger effect = lower value 0.988 | locus YJL095W, strain BCK1 (second series), stronger effect = lower value 1 | locus YJL095W, strain BCK1, stronger effect = lower value 1.06 and 0.983 | locus YJL115W, strain asf1, stronger effect = lower value 0.983 | locus YJL129C, strain trk1, stronger effect = lower value 1 | locus YJL134W, strain LCB3, stronger effect = lower value 1.01 | locus YJL154C, strain vps35, stronger effect = lower value 0.992 | locus YJL164C, strain tpk1, stronger effect = lower value 0.957 | locus YJL166W, strain qcr8, stronger effect = lower value 1.04 | locus YJL168C, strain set2, stronger effect = lower value 1.01 | locus YJL187C, strain SWE1 (second series), stronger effect = lower value 1.04 | locus YJL187C, strain SWE1, stronger effect = lower value 1.01 | locus YJR043C, strain POL32, stronger effect = lower value 0.991 | locus YJR066W, strain TOR1, stronger effect = lower value 0.969 | locus YJR075W, strain HOC1, stronger effect = lower value 1.03
